Screening data as filed in PubChem BioAssay.
CYP2C19 inh = blockers of cytochrome P450 2C19 activity – biochemical, luminescence, ADME assay, primary screen. 21% of 96,000 active. inhibition, % at 5 µM. P33261. AID 778, 2007. CYP2C19 Supersomes, luciferin-H EGE luminescence, 30 min;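 active = CYP2C19 inhibition above a set limit at 5 µM in the primary screen, cut at about 50% in these data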;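 also: plate controls were negative control wells for no effect and 2.5 mM tranylcypromine positive control for full effect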
Target sequence (P33261 whole entry, looked up): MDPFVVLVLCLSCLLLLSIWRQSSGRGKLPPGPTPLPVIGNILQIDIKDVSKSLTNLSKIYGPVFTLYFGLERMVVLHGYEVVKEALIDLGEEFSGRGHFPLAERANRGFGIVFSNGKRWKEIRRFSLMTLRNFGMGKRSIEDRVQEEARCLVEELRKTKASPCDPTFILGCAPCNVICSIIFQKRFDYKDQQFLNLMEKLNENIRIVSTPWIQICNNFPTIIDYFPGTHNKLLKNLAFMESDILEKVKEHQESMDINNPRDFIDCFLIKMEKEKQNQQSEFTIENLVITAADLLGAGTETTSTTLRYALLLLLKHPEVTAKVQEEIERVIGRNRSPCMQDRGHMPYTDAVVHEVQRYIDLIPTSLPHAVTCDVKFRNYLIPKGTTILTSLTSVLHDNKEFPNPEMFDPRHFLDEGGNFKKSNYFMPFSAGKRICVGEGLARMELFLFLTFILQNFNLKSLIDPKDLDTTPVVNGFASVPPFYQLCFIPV
CYP2C9 inh = blockers of cytochrome P450 2C9 activity – biochemical, luminescence, ADME assay, primary screen; P11712; CYP2C9 Supersomes, luciferin-H conversion; inhibition, % at 5 µM; 20% of 96,000 active; AID 777, 2007;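 active = blocking of liver enzyme CYP2C9 beyond about 50% at 5 µM, limit read from the data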
sEH activator = soluble epoxide hydrolase activators, primary screen, biochemical, human sEH; AID 717, 2007; activation, % at 2 µM; 0.04% of 91,000 active; Bifunctional epoxide hydrolase 2 (Homo sapiens), P34913; purified human sEH enzymatic activity, activator screen; in the data active = activation above about 37%
CYP2C9 activ = human CYP2C9 activators, primary screen, biochemical, luminescence; Cytochrome P450 2C9 (Homo sapiens), P11712; recombinant CYP2C9, luciferin-H conversion; hits give high values; factor 1 = untreated enzyme, 0 = blocked; activation factor at 5 µM; 1.4% of 96,000 active;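 active = activation factor of 2 or more for CYP2C9 at a 5 µM dose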;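 also: 0 = sulfaphenazole-blocked wells and 1 = vehicle-only wells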
CYP2C19 act = human CYP2C19 activators, primary screen, biochemical, luminescence. Cytochrome P450 2C19 (Homo sapiens), P33261. recombinant CYP2C19, luciferin-H EGE luminescence; hits give high values; 0 = fully inhibited enzyme, 1 = untreated enzyme. activation factor at 5 µM. 96,000 tested, under 10 active. AID 1025, 2008;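 active = activation factor of at least 2 at 5 µM in the primary screen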;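 also: 0 = wells with 2.5 mM tranylcypromine and 1 = vehicle-only wells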
sEH inh = soluble epoxide hydrolase inhibitors, primary screen, biochemical, human sEH; inhibition, % at 2 µM; 0.34% of 91,000 active; recombinant human sEH enzymatic activity assay; AID 707, 2007; Bifunctional epoxide hydrolase 2 (Homo sapiens), P34913; in the data active = inhibition above about 80%
Starred values were filed as active, the others as inactive; . = no result shown. A selection: hits, their analogues and other compounds. The true share with any hit is near 27%.

SMILES	CYP2C19 inh	CYP2C9 inh	sEH activator	CYP2C9 activ	CYP2C19 act	sEH inh
O=C(Cn1cnc2ccccc2c1=O)NCCC(=O)Nc1ccc2c(c1)OCCO2	14	51*	.	0.5	0.9	.
CCCNC(=O)COC(=O)c1ccc(Cl)c(S(=O)(=O)N2CCCC2)c1	43	4	3	1	0.6	0
COC(=O)c1cc2sccc2n1CC(=O)N1CCCc2ccccc21	83*	69*	3	0.3	0.2	-3
Cc1ccc(S(=O)(=O)N(C)c2ccc(OCC(=O)O)cc2)cc1	-1	34	7	0.7	1	-8
CCOC(=O)N1CCN(C(=O)c2ccc(C)c(S(=O)(=O)Nc3cccc(C)c3C)c2)CC1	54*	98*	6	0	0.5	-8
C=CCN1C(=O)/C(=C2/Sc3ccccc3N2CCCS(=O)(=O)O)SC1=S	14	60*	.	0.4	0.9	.
O=C(O)[C@H](Cc1ccccc1)NC(=O)N1CCOCC1	-4	-7	3	1.1	1	-4
O=S(=O)(NCC1CCCO1)c1ccc(S(=O)(=O)N(Cc2ccc(F)cc2)C2CCCCC2)cc1 (centres undefined)	.	.	-4	.	.	5
Cc1ccc(NC(=O)c2ccc(S(=O)(=O)N3CCC(C)CC3)cc2)cc1	23	26	-12	0.7	0.8	14
CN(C1CCCCC1)S(=O)(=O)c1ccc(NC(=O)C2CCCCC2C(=O)O)cc1 (centres undefined)	12	1	15	1	0.9	-16
CC1(C)CC(=O)c2c(nc3ccccc3c2N)C1	16	-1	-7	1	0.8	11
Cc1ccc(-c2cc(C(=O)N/N=C/c3c(C)nn(C)c3C)c3ccccc3n2)cc1C	81*	97*	14	0	0.2	-12
CC(=O)Nc1sc2c(c1C#N)CCCC2	-3	0	-1	1	1	-1
COc1ccc(N2C(=O)CC(Nc3ccc(C)cc3)C2=O)cc1 (centres undefined)	14	74*	-8	0.3	0.9	7
COc1ccc(S(=O)(=O)NCCc2ccccc2)cc1	95*	22	-4	0.8	0	6
COc1ccc(S(=O)(=O)Cc2ccc(C(=O)N3CCN(c4ccccc4F)CC3)o2)cc1	49	89*	.	0.1	0.5	.
CCOC(=O)c1c(NC(C)=O)sc2c1CCC(C=NCCCN(CC)CC)=C2Sc1ccccc1	.	.	-2	.	.	2
CCOC(=O)c1c(C)n(C)c2ccc(OCC(O)Cn3nc(C)cc3C)cc12 (centres undefined)	78*	74*	-8	0.3	0.2	3
C=CCn1c(C)cc(C(=O)CSc2nnc3c(Cl)cc(Cl)cn23)c1C	78*	-88	2	1.9	0.2	-8
Cc1csc(NC(=O)CSc2nnc(-c3ccncc3)o2)n1	55*	29	-2	0.7	0.5	2
CSc1ccccc1-n1nnnc1SCC(=O)NCc1cccs1	.	.	-19	.	.	19
Cc1cc(NC(=O)CSc2nc(-c3cccs3)cc(C(F)(F)F)n2)no1	-21	-18	-7	1.2	1.2	8
COC(=O)c1ccc(NC(=O)CSCc2ccccc2C)cc1	94*	92*	-19	0.1	0.1	20
CCOC(=O)NC1(NC2CCCCC2)Oc2ccccc2O1	34	57*	12	0.4	0.7	-13
Cc1ccc(-c2n[nH]c(=S)n2/N=C/C=C/c2ccccc2[N+](=O)[O-])cc1	27	58*	-11	0.4	0.7	12
CCOC(=O)c1ccccc1NS(=O)(=O)c1ccccc1	98*	-52	2	1.5	0	1
Cn1c(=O)[nH]c(=O)c2c1nc(NCCCn1ccnc1)n2Cc1ccccc1	80*	96*	4	0	0.2	-4
CN(C(=O)C1CCOC1)c1nnc(-c2ccncc2)s1 (centres undefined)	98*	24	-3	0.8	0	5
